The whole screen tested about 2,300 compounds, of which about 1,200 (52%) were called active. The rule behind the calls is not given here. The set was probably picked from earlier hits. Some of the results follow. Where a call stands in place of a potency, no number is given. Potency and affinity values are given separately.
Experiment: mammalian cell cytotoxicity, dose response, cytotoxicity control for M. tuberculosis inhibitor project (AID 435019);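 note: lower values mean fewer viable cells so more cytotoxicity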
Conditions: cytotoxicity counter-screen; series mostly up to 40 µM

| Structure (SMILES) | outcome |
| --- | --- |
| COC(=O)CSc1nnc(-c2sc3cc(OC)ccc3c2Cl)n1C | inactive |
| CNC(=O)COC(=O)c1ccc(-c2nc3ccccc3s2)s1 | inactive |
| CNC(=O)c1csc(-c2ccc(Cl)cc2)n1 | inactive |
| COc1ccc(COC(=O)CCNC(=O)c2ccc(Cl)cc2)cc1 | inactive |
| C/C(=N\Nc1ccc(Cl)c(Cl)c1)c1ccc(-n2ccnc2)cc1 | inactive |
| CNc1ncnc2c1ncn2[C@@H]1O[C@H](CO)[C@@H](O)[C@H]1O | inactive |
| O=C(CCSc1ccccn1)c1ccccc1 | inactive |
| O=C(OCC#CCSc1nnc(-c2cccc3ccccc23)o1)c1cccs1 | inactive |
| O=C(CCC(=O)NC1CCCCCCC1)Nc1nnc(C(F)(F)F)s1 | inactive |
| CCOc1ccc(NC(=S)NC23CN4CN(CN(C4)C2)C3)cc1 | inactive |
| COc1ccc(S(=O)(=O)N(C)CC(=O)NCCCn2ccnc2)cc1Cl | inactive |
| CCCOc1ccc(N2CC(C(=O)Nc3ccccn3)CC2=O)cc1 (centres undefined) | inactive |
| Nc1ccc(S(=O)(=O)Nc2cnc3ccccc3n2)cc1 | inactive |
| CCOc1ccc(N2C(=O)CS/C2=C(\C(Cl)=C(Cl)Cl)[N+](=O)[O-])cc1 | inactive |
| COc1ccc(C(=O)Cn2nc(CNc3ccc(Br)cc3)[n+]3c2CCCCC3)cc1 | inactive |
| CCc1nnc(NS(=O)(=O)c2ccc(N/C=C\C(=O)c3cccc(OC)c3)cc2)s1 | inactive |
| COc1ccc(C2CC2/C(C)=N/OC(=O)c2ccc(F)cc2)cc1 (centres undefined) | inactive |
| CCCCCC(=O)Nc1cccc2ccccc12 | inactive |
| COc1cc(N=Nc2ccc3ccccc3c2)ccc1O | inactive |
| CCOc1cccc2cc(C(=O)Nc3nccs3)c(=O)oc12 | inactive |
| O=C(O)Cc1cnc[nH]1 | inactive |
| O=C(CCl)c1ccc2c(c1)CCN2C(=O)C1CCCCC1 | inactive |

| Structure (SMILES) | outcome |
| --- | --- |
| C(=C\c1ccccc1)/C=N/Nc1nc2ccccc2s1 | inactive |
| COc1ccccc1/C=C/C1=NC(=C\C=C/c2ccccc2)/C(=O)O1 | inactive |
| COc1ccc(C2CC(=O)C3=C(C2)NC(C)=C(C#N)C3c2ccc(N(C)C)cc2)cc1 (centres undefined) | inactive |
| CCOc1ccc(N=CC2=C(O)CC(c3ccco3)CC2=O)cc1 (centres undefined) | inactive |
| CCCCCCc1cc2cc(C(=O)NCc3ccccc3)c(=N)oc2cc1O | inactive |
| Nc1c(C(=O)Nc2ccc(Br)cc2)sc2nc(-c3ccco3)ccc12 | inactive |
| Cc1ccc(NC2Sc3ccccc3NC2=O)cc1Cl (centres undefined) | inactive |
| O=C(C[n+]1ccccc1)NNc1ccccc1 | inactive |
| Cc1ccc(NC(=O)COC(=O)c2ccc(=O)n(Cc3ccccc3)n2)cc1F | inactive |
| CN(C)C(=O)c1ccc(NC(=O)COC(=O)c2cc3c(s2)CCCCC3)cc1 | inactive |
| COc1ccc(C(=O)COC(=O)[C@H](C)Nc2ccc(C(F)(F)F)cc2[N+](=O)[O-])cc1 | inactive |
| COC(=O)c1ccc(Cn2cc(C(F)(F)F)cc([N+](=O)[O-])c2=O)cc1 | inactive |
| CCOC(=O)CSc1nsc(SCC(=O)OCC)c1C#N | inactive |
| CCOc1ccc(N=c2scc(-c3ccccc3)n2CCO)cc1 | inactive |
| Oc1ccc2cc(Br)ccc2c1CN1CCCC1 | inactive |
| CSc1cc(-c2ccncc2)nc(-c2ccc(Cl)cc2)c1 | inactive |
| Cc1ccnc(NC(=O)CCc2c[nH]c3ccccc23)c1 | inactive |
| Cn1ccc(=Nc2ccc(NC(=O)c3ccc(N=c4ccn(C)c5ccc([N+](=O)[O-])cc45)cc3)cc2)cc1 | inactive |
| CCOC(=O)C1CCCN(c2ncnc3c2cnn3-c2ccc(OC)cc2)C1 (centres undefined) | inactive |
| COc1ccc(-c2nnc(SCC(=O)N3CCc4ccccc4C3)o2)cc1 | inactive |
| CCOC(=O)N1CCN=C1SCc1ccc(C(F)(F)F)cc1 | inactive |
| COc1ccc(-c2nnc(NC(=O)c3ccc([N+](=O)[O-])o3)o2)c(OC)c1 | inactive |

| Structure (SMILES) | outcome |
| --- | --- |
| O=[N+]([O-])c1ccc(-n2cnc3ccccc32)c([N+](=O)[O-])c1 | inactive |
| Cc1ccc(S(=O)(=O)N(C)c2ccc(OCC(=O)OCc3ccc(C#N)cc3)cc2)cc1 | inactive |
| CC(/C=C/c1ccccc1)=N\NC(N)=S | inactive |
| CC1CCC/C(=N\NC(=S)Nc2ccccc2)C1 (centres undefined) | inactive |
| O=C(OCCN1C(=O)c2ccccc2C1=O)c1cc2ccccc2o1 | inactive |
| Cc1ccnc(N2CCC(C(=O)Nc3cccc(C(F)(F)F)c3)CC2)n1 | inactive |
| CCN(CC)S(=O)(=O)c1ccc(/C=C/C(=O)OCC#N)cc1 | inactive |
| CCOC(=O)NNc1ccccc1 | inactive |
| CCOC(=O)c1c(/N=C/N(C)C)sc(/C=N/Nc2ccccc2)c1-c1ccccc1Cl | inactive |
| COC(=O)C1C2c3ccccc3OC1(C)N=c1s/c(=C/c3cnn(C)c3C)c(=O)n12 (centres undefined) | inactive |
| CCc1cc2c(=O)c(-c3cnn(-c4ccccc4)c3)c(C)oc2c(CN2CCCCC2)c1O | inactive |
| CC(NC(=O)c1ccccc1Br)C1CC2CCC1C2 (centres undefined) | inactive |
| O=C(OCc1nc2ccccc2s1)c1ccc(Br)o1 | inactive |
| Cc1cc(/C=C/C(=O)O)c(C)n1-c1ccc(Cl)cc1 | inactive |
| CNc1cccccc1=S | inactive |
| NC(=O)CSc1nnc(COc2ccc3ccccc3c2)o1 | inactive |
| COc1ccc2c(c1)CCc1c(C(=O)Nc3c(C)n(C)n(-c4ccccc4)c3=O)noc1-2 | inactive |
| Cc1c(O)c(=O)n(-c2ccccc2)n1C | inactive |
| CC(C)(C)c1ccc(C(=O)CSc2n[nH]c(=O)[nH]c2=O)cc1 | inactive |
| Cc1ccccc1Cn1ccc(=NCc2ccccc2)cc1 | inactive |
| CC(=O)n1cc(/C=C2/N=C(c3ccccc3)OC2=O)c2ccccc21 | inactive |
| O=C(CN1CCCCC1)Nc1nnc(-c2ccc([N+](=O)[O-])cc2)s1 | inactive |

| Structure (SMILES) | outcome |
| --- | --- |
| Cc1ccc(NC(=O)Cc2ccc(-c3ccccc3)cc2)nc1 | inactive |
| CSc1cccc(NC(=O)CCS(=O)(=O)c2cccc3nonc23)c1 | inactive |
| COC(=O)c1ccc(-n2cnc3ccccc32)nc1 | inactive |
| COc1ccc(N2CCN(C(=O)c3ccc(CNc4c(N5CCOCC5)c(=O)c4=O)cc3)CC2)cc1 | inactive |
| CN(C)c1ccc(/C=C2\N=C(C(C)(C)C)OC2=O)cc1 | inactive |
| CCC(C)N1CCC2(CC1)N=c1c(c3c4c5c(C)c(O)c3c(O)c1=NC(=O)C(C)=CC=C[C@H](C)[C@H](O)[C@@H](C)[C@@H](O)[C@@H](C)[C@H](OC(C)=O)[C@H](C)[C@@H](OC)C=CO[C@@](C)(O5)C4=O)N2 (some centres undefined) | inactive |
| Cc1c2c(nc3ccccc13)CCC(C)C2 (centres undefined) | inactive |
| O=C1C(c2ccccc2)=[N+]([O-])c2ccccc21 | inactive |
| COc1ccc(NC(=O)CSC2CCCCC2)cc1 | inactive |
| COc1ccc(C2CC(=O)c3cnc(Nc4cc(C)cc(C)c4)nc3C2)cc1 (centres undefined) | inactive |
| O=C(N/N=C/c1c(F)c(F)c(F)c(F)c1F)c1cccc(S(=O)(=O)N2CCOCC2)c1 | inactive |
| COc1ccc(NC(=O)c2oc3ccc(S(=O)(=O)N4CCOCC4)cc3c2C)cc1 | inactive |
| COc1cc2cc(C(c3nnnn3C(C)(C)C)N3CCc4ccccc43)c(=O)[nH]c2cc1OC (centres undefined) | inactive |
| COc1ccc(C2=NC(=O)/C(=C\c3cc(OC)c(OC)c(OC)c3)O2)cc1 | inactive |
| CCCCOC(=O)c1ccc(NC(=S)NC(=O)c2c(Br)c(C)nn2C)cc1 | inactive |
| CN(CCO)c1cc(Sc2nc3ccccc3s2)c2nonc2c1[N+](=O)[O-] | inactive |
| CCCSC1=C(C#N)C(c2ccc(Cl)cc2Cl)CC(=O)N1 (centres undefined) | inactive |
| CN(C(=O)COC(=O)/C=C/c1ccc(Cl)c(Cl)c1)c1c(N)n(Cc2ccccc2)c(=O)[nH]c1=O | inactive |
| C=CCOc1c(Br)cc(CNc2nccs2)cc1OC | inactive |
| O=C(CCc1nnc(CCCc2ccccc2)o1)NCCCC1CCCC1 | inactive |
| COc1ccc(N/C=C(\C2OC(=O)c3ccccc32)[N+](=O)[O-])cc1 (centres undefined) | inactive |
| COc1ccc(N=N/C(=C\O)C(=O)c2cccs2)cc1 | inactive |

| Structure (SMILES) | outcome |
| --- | --- |
| Cc1nc(SCC(=O)Nc2ccc(OCc3ccccc3)cc2)n[nH]1 | inactive |
| C=CCc1cccc2cc(C(=O)OCC(=O)c3ccccc3)c(=O)oc12 | inactive |
| Cn1ccnc1C(=O)C1CCCN(Cc2cn[nH]c2-c2ccc(-c3ccccc3)cc2)C1 (centres undefined) | inactive |
| CC(=O)c1cccc(Nc2nc(-c3cccnc3)cs2)c1 | inactive |
| O=C(OCc1csc(Nc2ccccc2)n1)c1ccc(Cl)cc1 | inactive |
| O=C(/C=C/c1ccc([N+](=O)[O-])cc1)NC1CC2CCC1C2 (centres undefined) | inactive |
| CC(C)Oc1ccc(C(=O)N/N=C/c2ccc(-c3ccc(S(=O)(=O)Nc4ncccn4)cc3)o2)cc1 | inactive |
| O=C(c1ccc([N+](=O)[O-])s1)N1CCN(c2ccc(C(F)(F)F)cn2)CC1 | inactive |
| O=c1[nH]c(CN2CC=C(c3ccccc3)CC2)nc2cc(C(F)(F)F)ccc12 | inactive |
| CC(C)CNC(=S)NC(=O)c1csc([N+](=O)[O-])c1 | inactive |
| O=C(Nc1cc(C(F)(F)F)ccc1Cl)C(Sc1cccc[n+]1[O-])c1ccccc1 (centres undefined) | inactive |
| CC1(C)CC(=O)c2cc(C(=O)NNc3ccccc3)c(=O)n(-c3ccccc3)c2C1 | inactive |
| COc1ccc(NC(=O)CSc2nnc(-c3ccccn3)n2N)cc1Cl | inactive |
| CSc1nn(-c2ccc(C(=O)OCC(=O)NC(=O)NC(C)C)cc2)c(=S)s1 | inactive |
| COc1cc2c(cc1OC)CN(CCC(=O)c1ccc(Br)cc1)CC2 | inactive |
| C#CCCc1cscc1/C=[N+](\[O-])c1ccc(C(=O)OCC)cc1 | inactive |
| Cn1cnnc1SCc1ccc(-c2ccc(Br)cc2)o1 | inactive |
| Cc1ccc(NC(=O)/C(Cl)=C\c2ccccc2)cc1 | inactive |
| CCc1ccc(/C=C2/C(=O)N(C)C(=S)N2CC(=O)OC)s1 | inactive |
| Oc1ccc(/C=N/n2c3ccccc3c3ccccc32)cc1 | inactive |
| Cc1ccc(N2C(=O)C(F)(F)C2c2ccccc2)cc1 (centres undefined) | inactive |

Source: PubChem BioAssay AID435019 (Southern Research Specialized Biocontainment Screening …, 2010)
